In all, about 360,000 compounds went through this assay and about 5,000 (1.4%) were called active. This is one part of a sample in which actives are shown more often than they occur. Values without a mark were called inactive.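 The calls were made as follows: active = inhibition of 50% or more, scaled per plate between neutral and stimulator controls; inactive = the rest.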

The record followed here is PubChem BioAssay AID602449 (Sanford-Burnham Center for Chemical Genomics, 2012).

This test is described as follows: blockers of Ca2+-induced mitochondrial swelling – biochemical, isolated mouse mitochondria, absorbance, primary screen (AID 602449).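 Also: 0% = DMSO wells given calcium and 100% = 1 mM EGTA wells.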 To be noted: 30 min, at 10 µM, hits give high values.
Consider `CC(C)N(Cc1ccccc1)C(=S)Nc1ccc(OC(F)F)cc1`, for which the inhibition was 5.8%.

Take `COc1cc(C(C(=O)NC2CCCC2)N(C(=O)c2ccco2)c2ccccc2C(C)=O)cc(OC)c1OC` (stereo unspecified): the inhibition is -1.2%.

`Cc1cccc(NC(=S)NCCc2ccc(F)cc2)c1C`: the inhibition is 0.7%.

`COc1cccc(-c2cnc(OC(C)(C)C)nc2OC(C)(C)C)c1`: the inhibition was -0.3%.

Regarding `COCC(C)n1c(C)cc(C(=O)CSc2cc(C)c3ccccc3n2)c1C` (stereo unspecified), the inhibition is 3.2%.

Turning to `CCN1N=C(c2ccccc2)CCC1=O`, the inhibition was -2.4%.

For `O=C(Nc1ccc2cn[nH]c2c1)c1ccc(S(=O)(=O)N2CCOCC2)cc1`, the inhibition is -4.1%.

`CCCCCOc1ccc(CSC2=NCCN2)cc1[N+](=O)[O-]`: the inhibition was -1.4%.

As to `COc1ccc(CCN=C2SCC(=O)N2C)cc1OC`, the inhibition is -1.1%.

As for `COc1ccc(NC(=O)C(c2ccncc2)n2c(=O)c(-c3cc4ccccc4[nH]3)nc3ccccc32)cc1` (stereo unspecified), the inhibition was 4.2%.

In the case of `O=C1c2ccccc2C(Nc2ccc3c(c2)OCCO3)N1Cc1ccco1` (stereo unspecified), the inhibition was 3%.

As for `O=C(Nc1nc(-c2ccc3c(c2)OCO3)cs1)c1ccncc1`, the inhibition was 72.3% (active).

With `O=C(O)C(CCc1ccccn1)c1ccccc1` (stereo unspecified), the inhibition was 0.6%.

With `O=C(CSc1nc(=O)n2ccccc2n1)Nc1ccc2c(c1)OCCO2`, the inhibition was -1.6%.

In the case of `COc1cccc(C(NC(C)=O)c2nc(-c3cnc4ccccc4c3)cs2)c1` (stereo unspecified), the inhibition was 0.4%.

For the compound `O=C(Nc1nnc(S(=O)(=O)N2CCCCCC2)s1)c1cccc(Br)c1`, the inhibition was 79.7% (active).

With `Cc1ccc(C(=O)N/C(=C/c2cccnc2)C(=O)O)cc1`, the inhibition was 0.9%.

On to `CCCCCC(O)c1cccc(OCc2ccc3ccccc3n2)c1` (stereo unspecified), for which the inhibition is 50.9% (active).

As to `CCSc1nsc(NC(=O)Nc2cccc(C(C)=O)c2)n1`, the inhibition is 87.2% (active).

Regarding `CSCc1cc(N(C)C)nc(SCc2ccc(Cl)cc2Cl)n1`, the inhibition is 1.1%.

Regarding `CCCCn1c(N)c(N(CC(C)C)C(=O)c2cccc(S(=O)(=O)N3CC(C)OC(C)C3)c2)c(=O)[nH]c1=O` (stereo unspecified), the inhibition is 6.1%.

For the compound `O=C(Nc1ccc(Cl)cc1)c1csc([C@H]2C[C@H](O)[C@@H](CO)O2)n1`, the inhibition is -0.6%.

Consider `COc1ccc(NC(=O)CSc2ccc(-c3ccco3)nn2)c(OC)c1`, for which the inhibition is 0.7%.

On to `CC(=O)Nc1ccc(C(=O)OCC(=O)Nc2ccc([N+](=O)[O-])cc2C(F)(F)F)cc1`, for which the inhibition was 36.6%.

As for `Cc1ccc(NC(=O)C(=O)NCC2CCN(C(=O)c3cccc([N+](=O)[O-])c3)CC2)cc1`, the inhibition is -2.2%.

Turning to `O=C(Nc1cccc(Cl)c1)Nc1ccccc1NS(=O)(=O)c1cccs1`, the inhibition is 87.7% (active).

On to `Cc1ccc(C2CCN(C(=S)Nc3cccc(Cl)c3)C2)cc1` (stereo unspecified), for which the inhibition was 14.6%.

With `O=C(CCCOc1ccccc1)Nc1cccc(C(=O)O)c1`, the inhibition is 0.4%.

As for `Cc1ccc(S(=O)(=O)N(Cc2ccccc2)c2ccccn2)cc1[N+](=O)[O-]`, the inhibition is 0.2%.

On to `CCCOc1ccc(Cc2c(O)nc(SC)[nH]c2=O)cc1C`, for which the inhibition is 0.9%.

As to `Cc1cc(C)cc(NC(=S)NCc2ccc(F)cc2)c1`, the inhibition is 50.1% (active).
